From PubChem
V-ATPase pHluor: regulators of yeast V-ATPase proton transport; S. cerevisiae, pHLuorin cytosolic pH fluorescence; response, % at 10 µM; 350,000 compounds, 0.37% hits; in the data active means response mostly above about 7.3%, no sharp cut-off; inactive means mostly below about 5.4%; further: actives read high
GASC-1 inh: blocks human GASC-1 demethylase activity; Q9H3R0; 330,000 compounds, 0.069% hits; GST-JMJD2C(1-420) H3K9me3 demethylation, DELFIA europium; inhibition, % at 2.35 µM;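 active means more than half of a compound's replicate wells show inhibition beyond 50%, single wells judged on their own value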;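 further: signal counts dimethyl H3K9 product captured on neutravidin plate; 0% = median of DMSO wells and 100% = 0.3 times that DMSO median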
Target sequence (Q9H3R0 1-420 limits assumed): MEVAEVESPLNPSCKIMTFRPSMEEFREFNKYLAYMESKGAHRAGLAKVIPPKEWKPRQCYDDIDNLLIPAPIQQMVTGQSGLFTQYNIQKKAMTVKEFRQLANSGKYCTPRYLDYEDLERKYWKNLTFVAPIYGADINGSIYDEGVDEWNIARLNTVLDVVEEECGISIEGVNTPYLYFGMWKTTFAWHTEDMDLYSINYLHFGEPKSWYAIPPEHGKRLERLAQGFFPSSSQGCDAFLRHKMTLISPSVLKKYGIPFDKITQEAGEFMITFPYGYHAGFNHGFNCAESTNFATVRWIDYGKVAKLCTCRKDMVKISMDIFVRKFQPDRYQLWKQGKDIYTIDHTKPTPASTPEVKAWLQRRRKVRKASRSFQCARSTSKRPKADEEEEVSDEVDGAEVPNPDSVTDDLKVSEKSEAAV
PolyA inhibitor: blocks polyadenylation in yeast reporter cells. S. cerevisiae SKY197-pL101 polyadenylation reporter, beta-gal luminescence; efflux-impaired pdr1/pdr3 knockout yeast; score 100 = 6 SD above DMSO. activity score, % at 12 µM. 300,000 compounds, 0.02% hits;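 active means lowest replicate activity score at least 50, where 100 means six control SD above control mean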;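 further: yeast exposed to compound for 9 h at 30 °C; higher score means more reporter readthrough which indicates perturbed polyadenylation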
CR mimetic SO: lowers age-related superoxide in aged yeast cells | S. cerevisiae aged cells, superoxide DHE fluorescence; active compounds read low | superoxide response (% of plate mean), % at 10 µM | 330,000 compounds, 0.18% hits | AID 2690;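 active means superoxide response under a set limit, about three screen SD below normal, cut at about 65% in these data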;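 further: yeast aged for seven days with compound at 30 °C before DHE staining; 100% = average MFI of all compound-treated wells on the plate with controls excluded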
PKA-R1A activ: activates the PKA-R1A holoenzyme complex; P00514+P68181; PKA-R1A dissociation, Cy5-IP20 fluorescence polarization; scaled: DMSO 0%, 113 µM cGMP 100%; activation, % at 11.4 µM; 340,000 compounds, 0.083% hits; AID 504707;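 active means percent activation above the mean of all tested compounds plus 3 SD, cut at about 19% in these data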;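 further: higher means more PKAc released from R1A so a rise in polarization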
PKA-R2B act: PKA-R2B complex activation; PKA-R2B holoenzyme dissociation, Cy5-IP20 fluorescence polarization; R2B truncated from residue 108, S112A mutant; 0% DMSO only, 100% 113 µM cGMP; P22694+P31323; activation, % at 11.4 µM; 340,000 compounds, 0.079% hits;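 active means activation above a cutoff set at the mean over all compounds plus 3 SD, cut at about 18% in these data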;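 further: higher means more holoenzyme dissociation and a rise in polarization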
R2B FP artifact: FP assay interference, PKA-R2B counter-screen. shares compounds with PKA-R2B act. FP artifact counterscreen, fluorescence polarization. activation, % at 11.4 µM. 270 compounds, 6% hits. AID 504796; in the data active means activation above about 20%;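 further: Cy5 labelled IP20 peptide probe with compound but no PKA protein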
PKA-R2B confirm: confirmation of human PKA-R2B complex activators; shares compounds with PKA-R2B act; fluorescence polarization, activation; activation, % at 11.4 µM; 270 compounds, 9% hits; AID 504797; in the data active means activation above about 19%
Numbers without * were called inactive. Compounds with a hit are over-represented: about 0.78% of the library has one in this group of screens.

Screening COc1ccc(CCNC(=O)Cn2c(=O)oc3cc(Cl)ccc32)cc1OC returned V-ATPase pHluor -1, GASC-1 inh 9, PolyA inhibitor -3, CR mimetic SO 108, PKA-R1A activ 7, PKA-R2B act 19*, R2B FP artifact 0 and PKA-R2B confirm -2.
COC(=O)c1c[nH]n2c(=O)cc(CCl)nc12 was read as V-ATPase pHluor 1, GASC-1 inh 0, PolyA inhibitor 3, CR mimetic SO 111, PKA-R1A activ 6, PKA-R2B act 20*, R2B FP artifact 0 and PKA-R2B confirm 1.
COc1ccccc1CNC(=O)CN1C(=O)NC2(CCCCCC2)C1=O was read as V-ATPase pHluor 4, GASC-1 inh -12, CR mimetic SO 87, PKA-R1A activ 3 and PKA-R2B act 2.
Screening Nc1ncnc2c1ncn2[C@@H]1O[C@H](CNCc2cccc(C#Cc3ccccc3)c2)[C@@H](O)[C@H]1O returned V-ATPase pHluor 1, CR mimetic SO 94, PKA-R1A activ -7 and PKA-R2B act -9.
For CC#CC(=O)NCC1(N(C)Cc2ccccc2)Cc2ccccc2C1 the results were V-ATPase pHluor -4, GASC-1 inh -2, PolyA inhibitor -7, CR mimetic SO 109, PKA-R1A activ 5, PKA-R2B act 18*, R2B FP artifact 6 and PKA-R2B confirm 2.
`COCC(=O)N1CCC(Oc2ccc(C(=O)NC3Cc4ccccc4C3)cc2)CC1` gave V-ATPase pHluor 1, GASC-1 inh 4, PolyA inhibitor -4, CR mimetic SO 97, PKA-R1A activ -2 and PKA-R2B act 4.
`CC(=O)NC(Cc1ccccc1)C(=O)Oc1ccc2ccccc2c1` (stereo not given) gave V-ATPase pHluor 1, PKA-R1A activ 5 and PKA-R2B act 4.
`Cc1ccc2c(c1)C(=O)CC(c1ccccc1)S2` (stereo not given) gave V-ATPase pHluor -4, PKA-R1A activ 0 and PKA-R2B act 3.
Screening CN1C2CCC1CC(NC(=O)c1cc(S(=O)(=O)N(C)C)c(Cl)cc1Cl)C2 (stereo not given) returned V-ATPase pHluor -2, GASC-1 inh 2, CR mimetic SO 89, PKA-R1A activ 5, PKA-R2B act 19*, R2B FP artifact 2 and PKA-R2B confirm 1.
Screening O=S(=O)(NC1CCCC1)c1ccc(S(=O)(=O)N(Cc2cccs2)CC2CCCO2)cc1 (stereo not given) returned V-ATPase pHluor 3, PolyA inhibitor -15, CR mimetic SO 108, PKA-R1A activ 5, PKA-R2B act 20*, R2B FP artifact 0 and PKA-R2B confirm 1.
`COc1ccc(/C=N/NC2=NS(=O)(=O)c3ccccc32)cc1` gave V-ATPase pHluor 3, GASC-1 inh 8, PolyA inhibitor -7, CR mimetic SO 102, PKA-R1A activ 4, PKA-R2B act 23*, R2B FP artifact 2 and PKA-R2B confirm 3.
CCCc1cc(NC(=O)CCl)n(-c2ccccc2)n1 was read as V-ATPase pHluor 3, GASC-1 inh 9, PolyA inhibitor 7, CR mimetic SO 104, PKA-R1A activ 0, PKA-R2B act 20*, R2B FP artifact 0 and PKA-R2B confirm -3.
`COc1ccccc1CNC(=O)CN(C)Cc1ccc(SC)cc1` gave V-ATPase pHluor 4, GASC-1 inh 3, PolyA inhibitor 23, CR mimetic SO 109, PKA-R1A activ 1 and PKA-R2B act -4.
For CCOc1ccc2cc(S(=O)(=O)N3CCCCC3)ccc2c1 the results were V-ATPase pHluor -1, GASC-1 inh -1, PolyA inhibitor -19, CR mimetic SO 81, PKA-R1A activ 3 and PKA-R2B act -5.
